Bioassay records deposited in PubChem BioAssay by Sanford-Burnham Center for Chemical Genomics.
CYP2C9 inh: inhibitors of human CYP2C9; hit rate 20% among 96,000; P11712; inhibition, % at 5 µM; CYP2C9 Supersomes, luciferin-H conversion, luminescence;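 active means blocking of liver enzyme CYP2C9 beyond about 50% at 5 µM, limit read from the data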
Target sequence (P11712 whole entry, looked up): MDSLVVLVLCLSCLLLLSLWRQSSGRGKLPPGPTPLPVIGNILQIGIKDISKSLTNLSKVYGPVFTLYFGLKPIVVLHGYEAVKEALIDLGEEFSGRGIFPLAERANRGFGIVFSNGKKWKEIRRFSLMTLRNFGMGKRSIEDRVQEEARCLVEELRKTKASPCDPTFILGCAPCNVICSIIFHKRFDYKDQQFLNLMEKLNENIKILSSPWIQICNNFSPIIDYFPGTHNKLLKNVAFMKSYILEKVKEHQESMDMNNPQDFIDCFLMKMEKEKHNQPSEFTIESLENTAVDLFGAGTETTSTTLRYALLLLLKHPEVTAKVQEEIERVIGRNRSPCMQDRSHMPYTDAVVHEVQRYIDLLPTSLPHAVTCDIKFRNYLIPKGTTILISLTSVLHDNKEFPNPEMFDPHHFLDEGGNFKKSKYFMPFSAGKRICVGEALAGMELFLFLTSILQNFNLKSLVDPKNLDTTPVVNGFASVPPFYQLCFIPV
CYP2C9 activ: CYP2C9 (human) activation; recombinant CYP2C9, luciferin-H conversion, luminescence; active compounds read high; factor 1 = untreated enzyme, 0 = blocked; activation factor at 5 µM; hit rate 1.4% among 96,000;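 active means activation factor of 2 or more for CYP2C9 at a 5 µM dose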
CYP2C19 inhib: inhibitors of human CYP2C19; P33261; CYP2C19 Supersomes, luciferin-H EGE luminescence, 30 min; inhibition, % at 5 µM; hit rate 21% among 96,000;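 active means CYP2C19 inhibition above a set limit at 5 µM in the primary screen, cut at about 50% in these data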
CD11b adhes enh: enhancers of human CD11b/CD18 binding to fibrinogen; AID 1499; hit rate 0.07% among 93,000; K562 CD11b/CD18 adhesion to fibrinogen, ATPlite luminescence; activation, % at 10 µM;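 active means 10 µM primary screen giving 50% or more activity, confirmed by 40% or more on retest at that dose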
CYP2C19 act: cytochrome P450 2C19 (human) activation. recombinant CYP2C19, luciferin-H EGE luminescence; active compounds read high; 0 = fully inhibited enzyme, 1 = untreated enzyme. activation factor at 5 µM. 96,000 tested, under 10 active;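 active means activation factor of at least 2 at 5 µM in the primary screen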
Mac1 fbg inh: CD11b/CD18-fibrinogen binding inhibition. P05107+P11215. K562 CD11b/CD18 adhesion to fibrinogen, ATPlite luminescence; Mn2+ added to activate the integrin. inhibition, % at 10 µM. hit rate 0.54% among 93,000. AID 1497;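 active means primary inhibition of 50% or more at 10 µM, then 40% or more on retest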
Hits are given with their value; 0 = inactive; - = no result shown. An excerpt weighted towards active compounds, which were near 28% of everything screened.

SMILES	CYP2C9 inh	CYP2C9 activ	CYP2C19 inhib	CD11b adhes enh	CYP2C19 act	Mac1 fbg inh
Cc1ccc(S(=O)(=O)N(Cc2ccccc2)c2ccccc2C(=O)NCc2ccco2)cc1	99.0	0	0	0	0	0
Cc1ccc(NC(=O)C2CCCN(S(=O)(=O)c3ccc4c(c3)oc(=O)n4C)C2)nc1 (stereo not given)	0	0	0	0	0	0
O=C(c1cccn2c(=O)c3ccccc3nc12)N1CCN(c2ccccn2)CC1	59	0	0	0	0	0
Cc1ccc(C(=O)N/C(=C\c2ccc(-c3ccc(Br)cc3)o2)C(=O)NC2CCS(=O)(=O)C2)cc1 (stereo not given)	-	-	-	0	-	0
Oc1ccc(-c2[nH]ncc2-c2cccc3cccnc23)c(O)c1	53	0	54	0	0	0
Cc1cccc2cc(C(c3nnnn3CC3CCCO3)N3CCCc4ccccc43)c(=O)[nH]c12 (stereo not given)	56.3	0	0	0	0	0
O=C(O)C1CCCN(S(=O)(=O)c2ccc(Br)cc2)C1 (stereo not given)	0	0	0	0	0	0
O=S(=O)(Cc1nc2ccccc2s1)c1ccccc1	0	2.3	0	0	0	0
CC(C)CCNC(=O)C1CCN(S(=O)(=O)c2ccc3c(c2)CCC(=O)N3)CC1	59	0	0	0	0	0
COc1ccccc1NS(=O)(=O)c1ccc(Br)s1	0	0	92	0	0	0
CCC1(c2ccccc2)NC(=O)N(CC(=O)Nc2cccc(C#N)c2)C1=O (stereo not given)	0	0	71	0	0	0
CCCCOC(=O)Nc1nc(C)c(C(=O)OCC)s1	0	0	0	0	0	0
CC(=O)Oc1ccc(-c2nc(-c3cccnc3)no2)cc1	86	0	95	0	0	0
COc1ccc(-c2nnn(CC#N)n2)cc1OC	61.6	0	84.2	0	0	0
Cc1cc2nc(NC3=NCN(Cc4ccc5c(c4)OCO5)CN3)nc(C)c2cc1C	0	0	0	0	0	0
Cc1ccc(C(c2nnnn2Cc2cccs2)N2CCN(C(=O)c3ccco3)CC2)cc1 (stereo not given)	0	0	71	0	0	0
Cn1ncc(Br)c1C(=O)Nc1ccc(Cl)cn1	0	0	0	0	0	0
CC1=CN2C(=N)/C(=C/c3ccc([N+](=O)[O-])o3)C(=O)N=C2S1	-	-	-	0	-	0
CC(=O)C1=C(O)C(=O)N(CCc2c[nH]c3ccccc23)C1c1ccc(O)cc1 (stereo not given)	53	0	0	0	0	0
C=CCC(C#Cc1ccccc1)[N+](C)(C)CC=C (stereo not given)	0	0	0	0	0	0
COc1ccc(C2CC(=O)C(C=NCCN3CCOCC3)=C(O)C2)cc1 (stereo not given)	-	-	-	0	-	0
Cc1ccc(N(CC(=O)Nc2ccc3c(c2)OCCO3)S(=O)(=O)c2c(C)n[nH]c2C)cc1	73.5	0	62.2	0	0	0
O=c1c2ccccc2nc(N/N=C/c2c(O)ccc3ccccc23)n1O	0	0	0	0	0	58
Cc1ccc(NC(=O)CNc2cccc(C)c2C)c(C)c1	52	0	64	0	0	0
CCOC(=O)C1=C(C)OC(N)=C(C#N)C1c1cc(F)ccc1F (stereo not given)	0	0	83	0	0	0
SMILES	CYP2C9 inh	CYP2C9 activ	CYP2C19 inhib	CD11b adhes enh	CYP2C19 act	Mac1 fbg inh
CCCCOc1ccc(NC(=O)CSc2nnnn2C)cc1	0	0	0	0	0	0
COc1cc(C(=S)N2CCCCC2)ccc1OCC(=O)N1CCCC1	0	0	0	0	0	0
CCOC(=O)c1[nH]c2cc(OC)c(OC)cc2c1NC(=O)c1ccc2c(c1)OCO2	0	0	0	-	0	-
COc1cc(/C=C(\NC(=O)c2ccccc2)C(=O)Nc2cccc(O)c2)c([N+](=O)[O-])cc1OC	0	0	0	0	0	0
c1ccc(Cn2ccnc2SCc2nnc(-c3ccccc3)o2)cc1	0	0	0	0	0	0
Cc1nc2ccc(S(=O)(=O)NCC(=O)NCc3ccc4c(c3)OCO4)cc2s1	0	0	0	0	0	0
Cc1ccc2[nH]c3c(N4CCc5ccccc5C4)ncnc3c2c1	0	0	0	-	0	-
O=C(c1cccs1)N(Cc1nc2sc3c(c2c(=O)[nH]1)CCCC3)C1CCCC1	70	0	0	0	0	0
COC(=O)c1ccc(C)c(NC(=O)CCNC(=O)c2ccc([N+](=O)[O-])cc2)c1	-	-	-	0	-	0
CCOC(=O)C1=C(c2ccccc2)OC(N)=C(C#N)C1c1cccs1 (stereo not given)	0	0	0	0	0	0
CCC(=O)Nc1ccc(S(=O)(=O)N2CCOCC2)cc1	0	0	0	0	0	0
CCn1cc(CNC(=O)CCSc2nc(-c3ccco3)cc(C(F)(F)F)n2)cn1	0	0	0	0	0	0
COc1ccc(S(=O)(=O)c2ccc(OC)c(OC)c2)cc1OC	0	0	79	0	0	0
CN(C)CC(C)(C)NS(=O)(=O)c1ccc(Cl)cc1	0	0	55.6	0	0	0
O=C1c2cnc3nc(SCc4cccc(Cl)c4)nn3c2CC2c3ccccc3CCN12 (stereo not given)	0	0	0	0	0	0
O=C(NC1CCCCC1)c1ccc(Cn2cc(Cl)cn2)cc1	0	0	0	0	0	0
O=S1(=O)CCC(NC(=S)N2CCCCCC2)C1 (stereo not given)	-	-	-	0	-	0
COc1cc(C2C(C(C)=O)=C(O)C(=O)N2CCc2ccc(OC)c(OC)c2)ccc1O (stereo not given)	0	0	0	0	0	0
Cc1ccc(-c2cc(-c3ccccc3[N+](=O)[O-])[nH]n2)c(O)c1	78	0	0	-	0	-
Cc1ccccc1NC(=O)Nc1cccs1	0	0	0	0	0	0
CCOC(=O)c1ccccc1NC(=O)c1cc2sccc2n1C	62	0	79	0	0	0
CC1CCCCN1C(=O)Cc1ccc(F)cc1 (stereo not given)	0	0	75	0	0	0
CCN(CC)CC(C)(C)NS(=O)(=O)c1ccc(Cl)cc1	0	0	0	0	0	0
Cc1ccc(Oc2cc(C)nc(-c3ccccc3O)n2)cc1	79	0	76	0	0	0
CC(C)(C)OC(=O)N[C@@H](Cc1ccccc1)c1nnc(SCC(=O)c2ccc(Cl)cc2)o1	61.4	0	60.8	0	0	0
SMILES	CYP2C9 inh	CYP2C9 activ	CYP2C19 inhib	CD11b adhes enh	CYP2C19 act	Mac1 fbg inh
CC(=O)c1ccc(NC2c3ncccc3C(=O)N2Cc2ccc(F)cc2)cc1 (stereo not given)	0	0	76	-	0	-
Cc1ccc(CN(Cc2cccnc2)C(=O)CN2C(=O)COc3ccccc32)o1	67	0	95	0	0	0
Cc1ccc(-n2ncc3c(NCCCn4ccnc4)ncnc32)c(C)c1	80	0	73	0	0	0
CC1CC(N(C(=O)C2CC2)c2ccccc2)c2ccccc2N1C(=O)C1CC1 (stereo not given)	0	0	0	0	0	0
COc1ccccc1-c1cc(-c2cc(Cl)ccc2O)n[nH]1	0	0	0	0	0	0
O=C(NCCCn1ccnc1)C1CC(c2cccc(Br)c2)=NO1 (stereo not given)	85.0	0	99.8	0	0	0
O=C(COc1ccc(S(=O)(=O)N2CCCC2)cc1Cl)N1CCN(c2ccccc2)CC1	85	0	88	0	0	0
